In all, about 5,500 compounds went through this assay and about 2,000 (36%) were called active. About 18% were inconclusive and are not listed. Rule as the data show it: active = normalized growth mostly below about 0.91 (no sharp cut-off); inconclusive = no clear call, values can overlap the other calls; inactive = mostly above about 0.92. This is one part of the list.
Assay: chemical genetic growth profiling, strain panel (AID 1159580);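 also: tested at 20 µM; growth read once vehicle control cultures reached saturation at 30 °C; 1 = growth at the plate median or of vehicle wells; lower values mean less growth of the strain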
Conditions: growth OD

Measured: normalized growth

CC[C@@H](C(=O)C(C)[C@@H](O)[C@H](C)CCc1ccc(C)c(O)c1C(=O)O)C1OC(CC)(C2CC[C@](O)(CC)[C@H](C)O2)C[C@@H]1C (some centres undefined)
inactive: S. cerevisiae deletion strains, locus YJR043C, strain POL32, stronger effect = lower value 1.02 | S. cerevisiae deletion strains, locus YJR066W, strain TOR1, stronger effect = lower value 0.928 | S. cerevisiae deletion strains, locus YJR075W, strain HOC1, stronger effect = lower value 1.01 | S. cerevisiae deletion strains, locus YKL068W, stronger effect = lower value 1 | S. cerevisiae deletion strains, locus YKL160W, strain elf1, stronger effect = lower value 1.05 | S. cerevisiae deletion strains, locus YKL190W, strain CNB1, stronger effect = lower value 1 | S. cerevisiae deletion strains, locus YKR001C, strain vps1, stronger effect = lower value 1.04 | S. cerevisiae deletion strains, locus YKR026C, strain gcn3, stronger effect = lower value 1.07 | S. cerevisiae deletion strains, locus YKR091W, strain srl3, stronger effect = lower value 1.07 | S. cerevisiae deletion strains, locus YLL026W, stronger effect = lower value 1.06 | S. cerevisiae deletion strains, locus YLL041C, strain sdh2, stronger effect = lower value 1.05 | S. cerevisiae deletion strains, locus YLR027C, strain aat2, stronger effect = lower value 1.05 | S. cerevisiae deletion strains, locus YLR039C, strain RIC1, stronger effect = lower value 1.26 | S. cerevisiae deletion strains, locus YLR058C, strain SHM2, stronger effect = lower value 1.02 | S. cerevisiae deletion strains, locus YLR102C, strain apc9, stronger effect = lower value 1.03 | S. cerevisiae deletion strains, locus YLR113W, strain HOG1, stronger effect = lower value 0.964 | S. cerevisiae deletion strains, locus YLR221C, strain rsa3, stronger effect = lower value 1.06 | S. cerevisiae deletion strains, locus YLR258W, strain gsy2, stronger effect = lower value 1.06 | S. cerevisiae deletion strains, locus YLR262C, strain YPT6 (second series), stronger effect = lower value 1.08 | S. cerevisiae deletion strains, locus YLR262C, strain YPT6, stronger effect = lower value 1.34 | S. cerevisiae deletion strains, locus YLR268W, strain sec22, stronger effect = lower value 0.996 | S. cerevisiae deletion strains, locus YLR320W, strain mms22, stronger effect = lower value 1.05 | S. cerevisiae deletion strains, locus YLR330W, strain CHS5, stronger effect = lower value 1.04 | S. cerevisiae deletion strains, locus YLR342W, strain FKS1 (second series), stronger effect = lower value 0.97 | S. cerevisiae deletion strains, locus YLR342W, strain FKS1, stronger effect = lower value 1.05 | S. cerevisiae deletion strains, locus YLR357W, strain rsc2, stronger effect = lower value 1.12 | S. cerevisiae deletion strains, locus YLR370C, strain arc18, stronger effect = lower value 1.04 | S. cerevisiae deletion strains, locus YLR371W, strain rom2, stronger effect = lower value 1 | S. cerevisiae deletion strains, locus YLR384C, strain iki3, stronger effect = lower value 1.08 | S. cerevisiae deletion strains, locus YLR418C, strain cdc73, stronger effect = lower value 0.959 | S. cerevisiae deletion strains, locus YML016C, strain PPZ1, stronger effect = lower value 1.03 | S. cerevisiae deletion strains, locus YML032C, strain rad52, stronger effect = lower value 1 | S. cerevisiae deletion strains, locus YML120C, strain ndi1, stronger effect = lower value 1.07 | S. cerevisiae deletion strains, locus YML124C, strain tub3, stronger effect = lower value 1.03 | S. cerevisiae deletion strains, locus YMR058W, strain fet3, stronger effect = lower value 1.04 | S. cerevisiae deletion strains, locus YMR078C, strain ctf18, stronger effect = lower value 1.06 | S. cerevisiae deletion strains, locus YMR125W, strain sto1, stronger effect = lower value 1.08 | S. cerevisiae deletion strains, locus YMR129W, stronger effect = lower value 1.07 | S. cerevisiae deletion strains, locus YMR205C, strain PFK2, stronger effect = lower value 1.04 | S. cerevisiae deletion strains, locus YMR223W, strain ubp8, stronger effect = lower value 0.996 | S. cerevisiae deletion strains, locus YMR307W, strain GAS1, stronger effect = lower value 0.967 | S. cerevisiae deletion strains, locus YNL067W, strain RPL9B, stronger effect = lower value 1.02 | S. cerevisiae deletion strains, locus YNL071W, strain lat1, stronger effect = lower value 1.06 | S. cerevisiae deletion strains, locus YNL153C, strain GIM3, stronger effect = lower value 1.04 | S. cerevisiae deletion strains, locus YNL183C, strain NPR1, stronger effect = lower value 0.923 | S. cerevisiae deletion strains, locus YNL209W, strain ssb2, stronger effect = lower value 1.07 | S. cerevisiae deletion strains, locus YNL233W, strain BNI4, stronger effect = lower value 1.02 | S. cerevisiae deletion strains, locus YNL248C, strain rpa49, stronger effect = lower value 1.05 | S. cerevisiae deletion strains, locus YNL250W, strain rad50, stronger effect = lower value 0.997 | S. cerevisiae deletion strains, locus YNL271C, strain bni1, stronger effect = lower value 0.996 | S. cerevisiae deletion strains, locus YNL298W, strain CLA4, stronger effect = lower value 0.978 | S. cerevisiae deletion strains, locus YNL307C, strain MCK1, stronger effect = lower value 1.05 | S. cerevisiae deletion strains, locus YNL322C, strain KRE1 (second series), stronger effect = lower value 1.08 | S. cerevisiae deletion strains, locus YNL322C, strain KRE1, stronger effect = lower value 1.02 | S. cerevisiae deletion strains, locus YNR049C, strain mso1, stronger effect = lower value 1.07 | S. cerevisiae deletion strains, locus YNR052C, strain pop2, stronger effect = lower value 1.01 | S. cerevisiae deletion strains, locus YOL006C, strain TOP1, stronger effect = lower value 0.716 | S. cerevisiae deletion strains, locus YOL012C, strain htz1 1.09 | S. cerevisiae deletion strains, locus YOL147C, strain pex11, stronger effect = lower value 1.02 | S. cerevisiae deletion strains, locus YOR001W, strain rrp6, stronger effect = lower value 1.01 | S. cerevisiae deletion strains, locus YOR061W, strain CKA2, stronger effect = lower value 1 | S. cerevisiae deletion strains, locus YOR069W, strain VPS5, stronger effect = lower value 1.02 | S. cerevisiae deletion strains, locus YOR070C, strain gyp1, stronger effect = lower value 1.06 | S. cerevisiae deletion strains, locus YOR080W, strain dia2, stronger effect = lower value 1.06 | S. cerevisiae deletion strains, locus YOR083W, strain WHI5, stronger effect = lower value 1.07 | S. cerevisiae deletion strains, locus YOR136W, strain idh2, stronger effect = lower value 1.02 | S. cerevisiae deletion strains, locus YOR144C, strain elg1, stronger effect = lower value 1.02 | S. cerevisiae deletion strains, locus YOR184W, strain ser1, stronger effect = lower value 0.997 | S. cerevisiae deletion strains, locus YOR231W, strain MKK1, stronger effect = lower value 0.963 | S. cerevisiae deletion strains, locus YOR265W, strain rbl2, stronger effect = lower value 1.05 | S. cerevisiae deletion strains, locus YOR290C, strain snf2, stronger effect = lower value 1.06 | S. cerevisiae deletion strains, locus YOR316C, strain cot1, stronger effect = lower value 1.03 | S. cerevisiae deletion strains, locus YPL051W, strain arl3, stronger effect = lower value 0.944 | S. cerevisiae deletion strains, locus YPL078C, strain atp4, stronger effect = lower value 1.05 | S. cerevisiae deletion strains, locus YPL106C, strain sse1, stronger effect = lower value 1.09 | S. cerevisiae deletion strains, locus YPL240C, strain hsp82, stronger effect = lower value 1.06 | S. cerevisiae deletion strains, locus YPL256C, strain CLN2, stronger effect = lower value 0.982 | S. cerevisiae deletion strains, locus YPR119W, strain clb2, stronger effect = lower value 1.05 | S. cerevisiae deletion strains, locus YPR141C, strain kar3, stronger effect = lower value 1.02 | S. cerevisiae deletion strains, locus YPR163C, strain tif3, stronger effect = lower value 1.07 | S. cerevisiae deletion strains, locus YPR167C, strain met16, stronger effect = lower value 1.02 | S. cerevisiae deletion strains, strain wtn01, stronger effect = lower value 1.02 | S. cerevisiae strains, strain wild type, stronger effect = lower value 1.01
active: S. cerevisiae deletion strains, locus YKL085W, strain MDH1 (second series), stronger effect = lower value 1.28 [resistant] | S. cerevisiae deletion strains, locus YKL085W, strain MDH1, stronger effect = lower value 1.28 [resistant] | S. cerevisiae deletion strains, locus YLL001W, strain dnm1, stronger effect = lower value 1.1 [resistant] | S. cerevisiae deletion strains, locus YMR231W, strain pep5, stronger effect = lower value 0.208 | S. cerevisiae deletion strains, locus YOR106W, strain vam3, stronger effect = lower value 0.557 | S. cerevisiae deletion strains, locus YOR270C, strain vph1, stronger effect = lower value 0.597
